Screening results: PubChem BioAssay, several laboratories
In the library only some 2.3% were active in any assay of this set; here they are far more common.
PfM18AAP inh-1: PfM18AAP inhibitors, malaria aminopeptidase, primary screen, biochemical, QFRET, recombinant enzyme; M18 aspartyl aminopeptidase (Plasmodium falciparum 3D7); inhibition, % at 7.35 µM; H-Glu-NHMec fluorogenic cleavage; 290,000 compounds, 1.2% hits;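 active means inhibition above the campaign mean inhibition over all tested compounds plus 3 SD, cut at about 28% in these data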;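 further: 0% = plate median of test compound wells and 100% = 2 mM ZnCl2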
DNA FID counter: compounds displacing fluorescent DNA intercalator, primary screen, artefact control for HCV NS3 helicase inhibitor project, biochemical, FID fluorescence; DNA fluorescent intercalator displacement; inhibition, % at 7.9 µM; 290,000 compounds, 0.17% hits; in the data active means inhibition above about 37%;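 further: 0% = vehicle and 100% = reference compound; higher means more ethidium bromide displaced from hairpin DNA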
Kir21 block: inhibitors of mouse Kir2.1 inward-rectifier potassium channel. Inward rectifier potassium channel 2 (Mus musculus), P35561. HEK293-Kir2.1, FluxOR thallium flux fluorescence; stronger effect = lower value. B-score at 10 µM. 310,000 compounds, 0.85% hits;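 active means fluorescence ratio B-score at or below minus 3 SD of library scores, with starting-brightness B-score within 2 SD, cut at about -4.2 in these data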;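 further: channel flux triggered by added potassium and thallium sulfate stimulus; B-score of peak minus minimum fluorescence over baseline after thallium stimulus; more negative B-score means stronger Kir2.1 block with less thallium influx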
Rce1 inh: yeast Rce1p protease inhibitors, primary screen, biochemical, fluorescence, cell-free homogeneous | AID 2563, 2010 | calls only | yeast membranes, quenched prenylated peptide cleavage fluorescence | 290,000 compounds, 0.27% hits | CAAX prenyl protease 2 (Saccharomyces cerevisiae (strain ATCC 204508 / S288c)), Q03530;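 active means fall in fluorescence gain of 50% or more versus controls, with final raw signal at or below 3038400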;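 further: plate controls were neutral control wells for no effect and wells lacking membranes for full effect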
Target sequence (Q03530 whole entry, looked up): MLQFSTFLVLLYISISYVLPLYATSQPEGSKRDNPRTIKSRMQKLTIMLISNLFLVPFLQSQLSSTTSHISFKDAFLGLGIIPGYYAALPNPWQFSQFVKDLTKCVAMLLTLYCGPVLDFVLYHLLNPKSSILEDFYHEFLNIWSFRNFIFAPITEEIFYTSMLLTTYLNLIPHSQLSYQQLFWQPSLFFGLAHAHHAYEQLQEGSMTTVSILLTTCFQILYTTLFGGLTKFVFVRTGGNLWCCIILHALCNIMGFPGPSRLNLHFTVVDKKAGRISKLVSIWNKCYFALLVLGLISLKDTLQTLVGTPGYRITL
PfM18AAP inh-2: PfM18AAP inhibitors, malaria aminopeptidase, confirmation, biochemical, QFRET, recombinant enzyme, triplicate | shares compounds with PfM18AAP inh-1 | H-Glu-NHMec fluorogenic cleavage | inhibition, % at 7.35 µM | 2,400 compounds, 28% hits | AID 2170, 2009;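 active means mean inhibition over replicate wells above the hit cutoff set for the earlier primary screen, cut at about 29% in these data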;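 further: 0% = median of test compound wells and 100% = 2 mM ZnCl2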
CTSL1 confirm: cathepsin L1 inhibitors, retest, confirmation, counter-screen for PFM18AAP inhibitor project, biochemical, QFRET, triplicate. 2,400 tested, under 10 active. shares compounds with PfM18AAP inh-1. purified cathepsin L1, Z-Leu-Arg-MCA fluorescence. inhibition, % at 5.96 µM;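 active means average inhibition across replicates above the hit cutoff set in the earlier primary screen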;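 further: 0% = median of test compound wells and 100% = Z-Phe-Ala-diazomethylketone 1 µM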
Target sequence (P07711 whole entry, looked up): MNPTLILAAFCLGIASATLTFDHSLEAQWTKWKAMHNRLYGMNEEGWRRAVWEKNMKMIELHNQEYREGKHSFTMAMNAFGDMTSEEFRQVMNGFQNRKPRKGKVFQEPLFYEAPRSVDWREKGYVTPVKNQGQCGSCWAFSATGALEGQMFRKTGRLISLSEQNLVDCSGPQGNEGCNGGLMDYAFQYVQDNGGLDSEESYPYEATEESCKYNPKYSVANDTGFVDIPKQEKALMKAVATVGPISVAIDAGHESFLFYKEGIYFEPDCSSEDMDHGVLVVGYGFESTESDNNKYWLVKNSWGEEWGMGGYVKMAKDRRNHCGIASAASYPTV
* = called active by the depositor; i = inactive; . = not tested or not shown.

SMILES	PfM18AAP inh-1	DNA FID counter	Kir21 block	Rce1 inh	PfM18AAP inh-2	CTSL1 confirm
O=C(Nn1cnnc1)c1cc(Cl)cc(Cl)c1	47*	4	-0.35	i	32*	-7
S=c1[nH]nc(Cn2nnc3ccccc32)n1-c1ccc(Cl)cc1	39*	-3	0.36	i	4	2
O=C(NNc1cccc(Cl)c1)c1cccnc1Cl	13	4	1	i	.	.
CC(=O)Sc1nc(-c2ccccc2)[nH]c1S(=O)(=O)c1ccc(C)cc1	55*	-14	0.36	i	5	-5
Cc1ccc2oc(=O)c(/C=C(\O)C(C)(C)C)nc2c1	23	-3	1.4	i	.	.
Cn1nnc2cc(C(=O)Nc3ccccc3F)ccc21	-1	-2	0.33	i	.	.
CNC(=S)N(CCN(C)C)Cc1cc2cc3c(cc2[nH]c1=O)OCO3	11	2	-0.91	i	.	.
O=C(NNc1ccc(F)cc1F)c1c(F)cccc1Cl	33*	-2	-2	i	6	2
CC(=O)Nc1ccc(S(=O)(=O)NCCC(=O)N2CCN(C(c3ccccc3)c3ccccc3)CC2)cc1	.	.	0.67	i	.	.
CNC(=O)/C(=C\c1ccc([N+](=O)[O-])cc1)NC(C)=O	5	0	0.01	i	.	.
COc1cc([N+](=O)[O-])ccc1NC(=S)Nn1cnnc1	84*	-3	0.16	i	71*	4
COc1ccc(-n2c(O)c(/C=N/Nc3nc(C)cc(C)n3)c3ccccc3c2=O)cc1OC	34*	-10	1.6	i	-7	0
Cc1c(NC(=O)COc2c(F)c(F)c(F)c(F)c2F)c(=O)n(-c2ccccc2)n1C	0	-10	-0.07	i	.	.
O=C(COC(=O)/C=C/c1ccccc1Cl)NCCNC(=O)COC(=O)/C=C/c1ccccc1Cl	2	-34	0.4	i	.	.
O=C(CN1C(=O)CSc2ccc(S(=O)(=O)N3CCCCC3)cc21)NCc1ccccc1	7	-37	-0.03	i	.	.
C/C(=N\Nc1ccc(Cl)c(C(=O)O)c1)c1cccc([N+](=O)[O-])c1	36*	-8	-0.06	i	-1	5
Cc1ccc(C)c(NC(=S)NNc2ccc(F)cc2F)c1	46*	-1	0.91	i	19	-5
COc1cc(/C=C2/SC(=S)N(Cc3ccccc3)C2=O)ccc1O	-8	23	0.75	i	.	.
CCOC(=O)CC1Sc2ccccc2NC1=S (configuration not stated)	37*	-7	2.1	i	-16	7
Cc1ccc2c(c1)C(=O)C(=O)N2CC(=O)Nc1ccccc1NC(=O)c1ccccn1	-5	-8	-0.55	i	.	.
Cc1ccc(CN2CCN(/N=C/c3ccc(O)c(O)c3)CC2)cc1	64*	-4	0.8	.	38*	-1
O=C(NCC(=O)N1CCN(c2ccccc2O)CC1)c1ccco1	34*	-11	0.82	i	-29	-5
COc1cc(OC)c(C(=O)Nc2cccc3ccccc23)cc1OC	4	-21	0.39	i	.	.
O=C(Nn1cnnc1)c1cccc(S(=O)(=O)N2CCOCC2)c1	38*	5	0.63	i	33*	0
COc1cccc(C(=O)N2CCN(Cc3ccccc3Br)CC2)c1	-1	-26	-0.08	i	.	.
SMILES	PfM18AAP inh-1	DNA FID counter	Kir21 block	Rce1 inh	PfM18AAP inh-2	CTSL1 confirm
COc1cccc(-c2ccc(NC(=O)C3CCCN(Cc4nccn4C)C3)cc2)c1 (configuration not stated)	-4	18	0.71	i	.	.
CSc1sc(-c2ccnc(SCC(=O)C(C)(C)C)n2)c2c1C(=O)CC(C)(C)C2	35*	-22	1.7	i	-26	3
Cc1cc(NC(=O)c2cc3cccc([N+](=O)[O-])c3[nH]2)ccc1F	-1	17	0.05	.	.	.
Cc1sc2c(c1C)C(=O)NC(c1ccccc1F)N2 (configuration not stated)	11	-8	0.71	i	.	.
Cc1cccc(NC(=S)NCCc2ccccc2)n1	38*	-10	-0.06	i	10	1
N#CC1=C(N)SC(N)=C(C#N)C1c1c(Cl)cccc1Cl	46*	1	0.56	i	-13	2
COc1ccc(CCC(=O)Nc2nnc(C(F)(F)F)s2)cc1	6	-17	0.65	i	.	.
Cc1cc(NC(=O)c2ccc([N+](=O)[O-])cc2)n(CCC#N)n1	1	-3	-0.36	i	.	.
C/C(=N\NC(=O)c1cc(O)ccc1O)c1cccc(NC(=O)c2ccc(Cl)cc2)c1	36*	-8	0.45	i	-50	-7
Cc1ccc(Cl)cc1NC(=S)Nn1cnnc1	77*	-3	-0.65	i	63*	0
CCn1c(O)c(/C=N/n2cnnc2)sc1=S	59*	7	-0.1	i	57*	2
O=C(NNc1nc2ccccc2s1)c1ccccc1F	47*	-12	0.5	i	-5	6
Cc1cc(Cc2ccc(N)c(C)c2)ccc1N	1	-5	0.67	i	.	.
COc1ccccc1N(C(=O)Cn1nnc(-c2ccc(C)o2)n1)C(C(=O)NC1CCCC1)c1ccncc1 (configuration not stated)	-10	-24	3.4	i	.	.
COc1ccc(C(O)(C(=O)NNc2ccc(C)cc2)c2cccs2)cc1 (configuration not stated)	42*	-6	-0.18	i	-47	-1
Nc1c(/C=C2/C=CC(=O)C(O)=C2)c(=O)nc2sc(CC(=O)N3CCCC3)nn12	63*	-29	-0.07	i	43*	-2
O=C1c2ccccc2N2C(=O)c3ccccc3C2N1Cc1ccccc1 (configuration not stated)	2	-22	-1.4	i	.	.
COc1ccccc1OC(C)C(=O)N(Cc1ccco1)C1CCS(=O)(=O)C1 (configuration not stated)	-7	-18	1.1	i	.	.
Cc1ccc(C(=O)/C=C/c2ccccc2[N+](=O)[O-])cc1	6	2	-2.6	i	.	.
CN1C(=O)CS(=O)c2ccc(C(=O)NC3CC3)cc21 (configuration not stated)	44*	-7	0.01	i	-13	2
CC(C(=O)Nc1ncn[nH]1)N1C(=O)c2ccccc2C1=O (configuration not stated)	51*	-2	0	i	51*	-5
Cn1c(=O)[nH]c(=O)c2c1[nH]c(=S)n2Cc1ccc(Cl)cc1	48*	-15	1.1	i	16	3
COc1cc(OC)cc(C(=O)n2cnnc2N)c1	53*	-1	-0.04	i	49*	0
COc1cc(C(=O)N/C(=C\c2cn(S(=O)(=O)N(C)C)c3ccccc23)C(=O)N2CCCC2)cc(OC)c1OC	-1	-52	0.96	i	.	.
COc1ccccc1Nc1nc(N)nc(CN2CCC(Cc3ccccc3)CC2)n1	-1	8	-2.7	i	.	.
O=c1[nH]c2ccccc2c(O)c1-[n+]1ccccc1	1	-21	-1.5	i	.	.
CCCCCCOc1ccc(C(=O)O)cc1	-6	-8	-0.15	i	.	.
CC1Sc2ccc(C(=O)O)cc2NC1=O (configuration not stated)	44*	0	2.9	i	-60	-9
CCOc1ccc(S(=O)(=O)N2CCCC(C(=O)N3CCOCC3)C2)cc1Cl (configuration not stated)	6	-33	1.4	i	.	.
